Source: PMC4336329 (PLoS ONE, 2015)
Among all 310,000 compounds or so, about 14,000 (4.5%) showed an effect of 50% or more. Effects have a minus sign here. The sample as a whole holds a higher share of strong results than the screen did.

Target: human ether-à-go-go-related gene (hERG) potassium channel (human, UniProt Q12809)
Assay: primary screen, population patch clamp on CHO cells stably expressing hERG; higher = less effect of the substance
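Also: peak tail current of the secondary pulse compared with the same well before compound.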

Chain of human ether-à-go-go-related gene (hERG) potassium channel (Q12809 whole entry, looked up): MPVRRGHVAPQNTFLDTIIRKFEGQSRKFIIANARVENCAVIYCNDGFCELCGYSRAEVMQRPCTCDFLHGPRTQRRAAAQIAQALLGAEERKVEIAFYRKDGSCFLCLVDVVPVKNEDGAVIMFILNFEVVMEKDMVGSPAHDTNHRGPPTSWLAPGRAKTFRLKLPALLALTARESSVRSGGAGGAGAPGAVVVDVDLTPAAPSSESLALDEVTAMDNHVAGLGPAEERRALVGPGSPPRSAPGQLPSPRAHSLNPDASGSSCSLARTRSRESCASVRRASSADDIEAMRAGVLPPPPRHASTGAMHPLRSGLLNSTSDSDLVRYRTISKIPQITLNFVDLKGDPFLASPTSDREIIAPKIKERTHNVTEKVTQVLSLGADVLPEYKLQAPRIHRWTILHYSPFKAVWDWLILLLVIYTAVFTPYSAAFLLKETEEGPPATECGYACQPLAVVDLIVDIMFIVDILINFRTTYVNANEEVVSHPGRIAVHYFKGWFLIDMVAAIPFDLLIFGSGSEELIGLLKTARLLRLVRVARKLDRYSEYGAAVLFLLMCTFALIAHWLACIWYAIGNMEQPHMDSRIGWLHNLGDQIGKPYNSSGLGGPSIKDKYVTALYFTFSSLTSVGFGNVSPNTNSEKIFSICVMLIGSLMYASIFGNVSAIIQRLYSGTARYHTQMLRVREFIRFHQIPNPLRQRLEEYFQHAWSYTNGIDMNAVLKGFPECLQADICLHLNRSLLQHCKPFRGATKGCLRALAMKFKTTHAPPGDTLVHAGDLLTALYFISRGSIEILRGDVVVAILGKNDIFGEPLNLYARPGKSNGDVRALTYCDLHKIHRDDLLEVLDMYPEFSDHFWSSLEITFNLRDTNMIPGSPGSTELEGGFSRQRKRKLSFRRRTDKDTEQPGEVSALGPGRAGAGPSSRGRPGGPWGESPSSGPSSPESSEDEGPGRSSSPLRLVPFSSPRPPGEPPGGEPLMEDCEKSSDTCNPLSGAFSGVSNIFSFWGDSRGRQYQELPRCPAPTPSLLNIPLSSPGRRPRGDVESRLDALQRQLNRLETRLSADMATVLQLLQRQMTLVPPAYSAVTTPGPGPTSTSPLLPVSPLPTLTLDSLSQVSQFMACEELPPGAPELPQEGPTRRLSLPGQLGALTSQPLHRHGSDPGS

Row | SMILES | hERG current change (%, negative = inhibition) at 10uM [%]
1 | O=C(O)C1CC(=O)N(c2ccc(OCc3ccc(Br)cc3)cc2)C1 (stereo not drawn) | 6.71
2 | COc1ccc(C2Nc3ccccc3C(=O)N2Cc2ccccc2)cc1CN1CCOCC1 (stereo not drawn) | -63.5
3 | CCCNCC(O)Cn1c2ccccc2n2c(=O)cc(C)c(C#N)c12 (stereo not drawn) | -29.7
4 | CC(=O)N1CCN(C(=O)c2cccc(S(=O)(=O)NCc3ccccc3)c2)CC1 | 5.5
5 | Cc1ccc(-c2nnc(N3CCC(C)CC3)c3ccccc23)cc1 | 3.1
6 | Cc1ccc2c(CC(=O)N3CCOCC3)coc2c1 | 8.58
7 | O=C(Cc1ccccc1[N+](=O)[O-])NC1CCN(Cc2ccccc2)CC1 | -1.68
8 | COc1ccc(CCN2CC(C(=O)NCCc3ccc(F)cc3)CCC2=O)cc1 (stereo not drawn) | -22
9 | CCOc1ccc(-c2n[nH]c(C)c2Oc2ccc(OC)cc2)c(O)c1 | -6.31
10 | Cc1ccccc1-c1nc(CN2CCC(C(=O)NCc3ccco3)CC2)c(C)o1 | -73.6
11 | Cc1ccc2[nH]c3c(=O)n(CC(=O)N4CCN(C)CC4)ncc3c2c1 | -1.46
12 | CCn1c(SC)nnc1-c1nnc(SC)n1CC | -7.09
13 | COc1ccc(CCNC(=O)c2cn3ccc(C)cc3n2)cc1OC | 1.66
14 | COc1ccc(NC(=O)NCc2ccncc2)cc1 | 13.8
15 | CCOC(=O)/C(=C/c1c(C)n(C)c2ccc([N+](=O)[O-])cc12)C(C)=O | -19.6
16 | Nc1cc[n+](CC(=O)c2ccc3c(c2)OCCO3)cc1.[Br-] | -0.154
17 | O=C(COc1ccccc1)c1cn(Cc2ccccc2)c2ccccc12 | 7.62
18 | COCCNC(=O)c1cccc(OC2CCN(Cc3ccc(C(=O)OC)cc3)CC2)c1 | -40.5
19 | O=C(Nc1cccc(Cl)c1N1CCCC1)c1ccc(Br)o1 | -5.58
20 | O=C(c1cc(Cl)ccc1Cl)N1CCOCC1 | 8

Row | SMILES | hERG current change (%, negative = inhibition) at 10uM [%]
21 | CC1CCN(C(=O)CSc2nnc(-c3ccncc3)n2C)CC1 | 6.41
22 | O=c1[nH]c(CN2CCN(S(=O)(=O)c3ccc(Cl)cc3)CC2)nc2cc(Cl)ccc12 | -11.8
23 | O=C(NCCOc1ccccc1)c1ccccc1SCC(=O)N1CCCC1 | 14.9
24 | O=C(c1cccc(Br)c1)N1CCN(c2ccccn2)CC1 | -4.19
25 | COc1ccc(C(CC(=O)O)NC(=O)COc2cc(C)ccc2C)cc1OC (stereo not drawn) | 21.2
26 | COC(C(=O)Nc1ccc(S(=O)(=O)Nc2ccc(F)cc2)cc1)c1ccccc1 (stereo not drawn) | 0.504
27 | O=c1cc(CSc2ccc(Cl)cc2)nc(-c2ccccc2)[nH]1 | -59.7
28 | CCOC(=O)C1CCN(c2nc(-c3ccc(C)cc3)nc3ccccc23)CC1 | 15.4
29 | CCC(CC)C(=O)Nc1cc([N+](=O)[O-])ccc1F | -2.25
30 | CN(C(=O)CSc1nc2cc(C(=O)O)ccc2c(=O)n1Cc1ccccc1)C1CCS(=O)(=O)C1 (stereo not drawn) | 37.8
31 | COc1ccccc1CCNC(=O)CCC(=O)N1CC2C[C@@H](C1)Cn1c2cccc1=O | 6.31
32 | COc1ccc(C(=O)NCC(=O)N/N=C/C=C/c2ccccc2)cc1OC | -93.6
33 | CN(CC(=O)Nc1cccc(F)c1)C(=O)/C=C/c1cc(Br)ccc1OC(F)F | -54.8
34 | N=c1c2c(-c3ccccc3)c(-c3ccccc3)n(Cc3ccco3)c2ncn1CCCO | -68.5
35 | Cc1cc(F)ccc1S(=O)(=O)N1CCCCC1CCNC(=O)C(=O)NCc1ccccn1 (stereo not drawn) | -61.4
36 | COc1cc2c(c(OC)c1OC)-c1c(cc(OC)c(OC)c1OC)C[C@](C)(O)[C@@H](C)C2 | -73.7
37 | CC[N+](CC)(CC#Cc1ccccc1)CC(=O)c1ccc(Cl)cc1 | -60.3
38 | CC(C)C[C@@H](CO)N1CCN(Cc2ccc(Br)cc2)CCC1=O | -13.5
39 | C=CCn1c(SCC(=O)Nc2ccc(F)cc2)nnc1-c1cnccn1 | -58.9
40 | COc1ccc(Cl)cc1NS(=O)(=O)c1cccc(C(=O)NCC(c2ccco2)N(C)C)c1 (stereo not drawn) | -2.01

Row | SMILES | hERG current change (%, negative = inhibition) at 10uM [%]
41 | CC1CCC2(CC1)NC(=O)N(CC(=O)NCc1ccc(F)cc1)C2=O (stereo not drawn) | -21.2
42 | COc1ccc(CCN(C)C2CCCN(S(C)(=O)=O)C2)cc1OC (stereo not drawn) | -4.36
43 | CCOC(=O)C1(Cc2ccc(OC)cc2)CCN(S(C)(=O)=O)CC1 | 25.6
44 | Cl.OC(CNC1CCCC1)COc1ccc(Cl)cc1 (stereo not drawn) | -9.8
45 | O=C(NC1CCCC1)c1cc2c(=O)n3ccccc3nc2s1 | -9.33
46 | CN(C)S(=O)(=O)c1ccc(C(=O)OCc2ccc(C#N)cc2)cc1 | -11.1
47 | c1cncc(C2CCCCN2)c1 (stereo not drawn) | -6.38
48 | COCCNC(=O)C1CC2Cn3c(nc4cc(C)c(C)cc43)C2N1C (stereo not drawn) | 8.23
49 | Cc1ccc(OCc2ccccc2Br)c([N+](=O)[O-])n1 | 16.7
50 | Cc1occc1C(=O)N1CCN(C(=O)C2CCCO2)CC1 (stereo not drawn) | -12.2
51 | O=C(Nc1ccc(N2CCOCC2)cc1)c1cc2ccccc2o1 | 4.38
52 | COc1ccc(-c2csc3nc(-c4ccccc4F)oc(=O)c23)cc1OC | -3.61
53 | O=[N+]([O-])c1ccc(C(O)CN2CCN(Cc3ccccc3)CC2)cc1 (stereo not drawn) | -73.4
54 | CCN1CCCC1CNC(=O)c1cc2c(OC)cccc2[nH]1 (stereo not drawn) | -20.8
55 | O=C(O)[C@@H](c1ccccc1)N1Cc2ccccc2C1=O | 17.2
56 | Cc1cccc(N(C(=O)c2csnn2)C(C(=O)NCc2ccccc2)c2ccncc2)c1 (stereo not drawn) | -18.7
57 | CN(c1ccccc1)S(=O)(=O)c1cc(C(=O)OCC(=O)N2CCN(C(=O)c3ccco3)CC2)ccc1Cl | -68.3
58 | CC(=O)OCC(=O)NCCCOc1cccc(CN2CCCCC2)c1.Cl | -2.29
59 | Cl.Nc1nonc1C(=O)NCCNCc1cc(Br)ccc1OCc1ccc(F)cc1 | -38.2
60 | CCC1CCCCN1C(=S)NC1CCCCC1 (stereo not drawn) | 17.2
